# Source: PubChem
# LDHA block: blocks human lactate dehydrogenase A | 480,000 compounds, 0.15% hits | activity change, % (values are at about 110 or 230 µM) | P00338 | purified LDHA, NADH/diaphorase-resazurin fluorescence; active compounds read low | AID 1347041; in the data active means activity change below about -30%; inconclusive means mostly about -25% to -30%;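 further: plate controls were DMSO wells for no effect and wells without enzyme for full effect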
#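 Remaining NADH was detected by diaphorase (0.133 mg/mL) converting 37 µM resazurin to fluorescent resorufin, read at 0 and 20 minutes. The preceding 5-minute room-temperature reaction used 2 nM LDHA, 0.2 mM sodium pyruvate and 0.06 mM NADH at pH 7.4.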
# IDH1 R132H inh: blocks human mutant IDH1 R132H enzyme | IDH1-R132H enzyme, NADPH consumption, diaphorase/resazurin fluorescence | Potency, µM (doses to about 76.6 µM), for the others: top-dose activity change, negative = inhibition, most hits filed as inhibitors | 390,000 compounds, 0.093% hits; further: potency means the concentration at half of the fitted maximal effect; on the % scale 0 is the no-effect control and ±100 the full control effect; nearly all actives have a fitted effect of over 65% in size
#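 IDH1-R132H (0.5 ug/mL) preincubated 30 min with compound, then NADPH (0.016 mM) and alpha-KG (2 mM) added; 80 min at RT, pH 7.5. Remaining NADPH coupled via diaphorase/resazurin to fluorescence (540/590 nm); concentration-response curves normalized to no-enzyme control.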
# Mito fusion act: mitochondrial division inhibition or fusion activation; AID 485298; Potency, µM (top dose mostly 46.1 µM), inactives show at the highest dose growth rescue (activation), usual class: activators; S. cerevisiae fusion-defective mutant growth rescue, CellTiterGlo 48 h; 320,000 compounds, 0.23% hits; further: potency means the concentration at half of the fitted maximal effect; % of control where 0% means no effect; nearly all actives have a fitted effect of over 45% in size
#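 S. cerevisiae fusion-defective temperature-sensitive mutants (e.g. fzo1-1, mgm1-5) grown 48 h at 37C in YPEG (ethanol/glycerol non-fermentable) medium with 23 nl compound per well; growth rescue read as CellTiterGlo luminescence.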
# RGS4 inh: inhibitors of human regulator of G protein signaling 4 | 390,000 compounds, 0.039% hits | Transcreener GDP fluorescence polarization, RGS4-accelerated GTP hydrolysis | Potency, µM (highest dose often 114 µM), for inactives: top-dose activity change, negative = inhibition, hits mostly inhibitors; further: potency means the concentration at half of the fitted maximal effect; on the % scale 0 is the no-effect control and ±100 the full control effect; nearly all actives have a fitted effect of over 75% in size
#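 MLSMR compounds (23 nl, pin-transferred) preincubated 10 min at room temperature with a 500nM (2x) first reagent, then RGS4 at 900nM (2x) plus Transcreener GDP mix added; fluorescence polarization (620/688 nm) read before and after 90 min at 30 °C.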
# ASM inhibitor: inhibitors of human secretory acid sphingomyelinase | P17405 | placental ASM, HMU-PC fluorogenic substrate, 60 min | Potency, µM (top dose mostly 57.5 µM), inactives show at the top dose activity change, negative = inhibition, usual class: inhibitors | 340,000 compounds, 0.006% hits | AID 504937; further: potency means the concentration at half of the fitted maximal effect
#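 Steps: dispense placental human ASM, pin compound, wait 10 min at room temperature, add HMU-PC0 substrate at 9 uM final, incubate 60 min at 37 °C, add stop solution raising pH to 10, read fluorescence.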
# ClpP mod: qHTS Assay for Activators of ClpP; purified B. subtilis ClpP, FRET peptide cleavage, 20 min; 340,000 compounds, 1.9% hits; Potency, µM (doses to about 57.5 µM), inactives show at the highest dose activity change, negative = active; ATP-dependent Clp protease proteolytic subunit (Bacillus subtilis (strain 168)), P80244; AID 651965, 2013; active means well fitted falling curve with a large enough effect; inconclusive means small, poorly fitted or top-dose-only effect; inactive means no such curve, though single readings can be large or run the other way; further: potency means the concentration at half of the fitted maximal effect; the source files actives as falling curves though it sought activators and does not explain the sign; nearly all actives have a fitted effect of over 65% in size
#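 Purified B. subtilis ClpP, 10 microg/mL final in Tris/HCl pH8 with KCl, BSA, glycerol and Tween-20, cleaved an Abz/nitrotyrosine-quenched decapeptide. Fluorescence (ex 320, em 430) was read at 0 and 20 min at room temperature. Delta was normalized to 5.8 microM ADEP and DMSO/no-enzyme controls.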
# Active calls of the source: *; i = inactive; ? = inconclusive; · = not tested or not shown; ! = a repeat was not active; [ ] = remark or other dose. The full list was thinned out, with hits kept by preference. Unless noted, the call rests on the fitted dose curve; in most records, active means well fitted curve in the direction sought with a large enough effect; inconclusive means small, poorly fitted or top-dose-only effect, or another doubt; inactive means no such curve, though single readings can be large; an effect the other way counts as inactive or inconclusive.
SMILES,LDHA block,IDH1 R132H inh,Mito fusion act,RGS4 inh,ASM inhibitor,ClpP mod
COC(=O)c1sc2nc[nH]c(=O)c2c1C,-5,2%,-6%,-7%,-2%,16µM*
Cc1ccccc1N(C)S(=O)(=O)c1ccc2[nH]cc(C(=O)NCC3CCCO3)c(=O)c2c1 (stereo not drawn),-2,10%,-15%,-16%,-6%,32µM*
O=C(COC(=O)Cn1nnc2ccccc21)Nc1ccccc1Br,-3,5%,-6%,-28%,-2%,28µM*
O=C(CSc1nc2ccccc2s1)Nc1cccc(C(F)(F)F)c1,-30*,·,·,·,·,·
Cc1ccc(-c2cc(C(=O)N3CCCC3)c3ccccc3n2)s1,-3,0%,-4%,-28%,473%,11%
Brc1ccc(-c2cn3c(n2)CCc2ccc4cccnc4c2-3)cc1,5,31%,4%,-20%,29%,28µM*
O=C(Nc1ccc2[nH]ncc2c1)c1cnc2c(cnn2C2CCCC2)c1,33,·,·,·,·,·
COc1ccccc1Oc1coc2cc(O)ccc2c1=O,-4,1%,-1%,14%,82%,28µM*
CCOC(=O)c1oc2c(O)c(O)ccc2c(=O)c1-c1nncn1-c1ccccc1,14,2%,-2%,-30%,-2%,22µM*
O=C(Nc1ccc(F)c(F)c1)c1ccc2ccccc2n1,9,·,·,·,·,·
Cc1ccccc1C(=O)OCC(=O)NCc1ccco1,-5,1%,·,10%,-2%,-1%
Cc1ccccc1C(=O)N/N=C/c1ccc([N+](=O)[O-])s1,4,8%,9%,7%,-6%,0%
O=C(Cn1c(-c2cccs2)cc2ccccc21)NCCCN1CCN(c2ccc(F)cc2)CC1,-1,-16%,·,13%,·,32µM*
CC(C)Cn1cc(C(=O)NCCCOC(C)C)c2c3ccccc3n(C)c2c1=O,-2,5%,0%,-29%,-3%,28µM*
Cc1nc2nc(SCC(=O)NCc3ccc(F)cc3)nn2c(C)c1Cc1ccccc1,5,·,·,·,·,·
Cc1ccc(-n2nnnc2SCC(=O)Nc2ccc3nccnc3c2)c(C)c1,29,·,·,·,·,·
Cc1csc2nc(COc3c(Cl)cccc3Cl)cc(=O)n12,2,·,·,·,·,·
N#C/C(=C\c1c[nH]c2ccccc12)C(=O)OC1CCCCC1,4,·,·,·,·,·
Cc1cccc(N(Cc2cc3ccccc3[nH]c2=O)S(=O)(=O)c2ccccc2)c1,-4,-3%,-3%,5%,-4%,32µM*
CCOc1ccc(-n2cc(-c3ccccc3)c3c(NCCc4ccccc4)ncnc32)cc1,-3,-10%,·,-4%,·,25µM*
CCOc1ccccc1CNC(=O)c1cc2oc3ccccc3c2n1C,-8,-7%,2%,-23%,-2%,20µM*
c1ccc(-c2ccc3ccccc3n2)cc1,-8,1%,·,7%,-1%,0%
CCOc1cc(/C=N/NC(=O)COc2ccc(Cl)cc2)ccc1OS(=O)(=O)c1ccccc1,-5,-7%,13µM*,23%,-14%,-3%
CCOc1cc2[nH]c(=O)n(CCCCCC(=O)NC3CCCC3)c(=O)c2cc1OCC,-2,-9%,-1%,25%,-2%,4%
Cc1ccccc1-n1c(CSC(=N)N)nc2ccccc2c1=O,-11,1%,-3%,-11%,18%,11µM*
SMILES,LDHA block,IDH1 R132H inh,Mito fusion act,RGS4 inh,ASM inhibitor,ClpP mod
CCOc1ccc(C(=O)N(Cc2ccc(F)cc2Cl)c2ccccn2)cc1,11,·,·,·,·,·
C[C@H](NC(=O)c1ccccc1)C(=O)O,5,·,·,·,·,·
COc1cccc(-c2ccc(-c3noc(-c4cccs4)n3)c(OC)n2)c1,-38*,4%,1%,?,-8%,?
CCC(=O)NC1Cc2ccccc2C(c2ccccc2)C1 (stereo not drawn),·,·,·,24µM*,·,·
Cc1ccc(S(=O)(=O)N(CC(=O)N/N=C\c2cccs2)c2cccc3cccnc23)cc1,-5,1%,1%,-18%,-1%,-3%
COc1ccc2nc(-c3ccccc3)nc(SC)c2c1,-9,7%,·,6%,1%,22µM*
CCOC(=O)c1cc(-c2ccc(C)cc2)nc2nc(SC)[nH]c(=O)c12,-4,-1%,-1%,-3%,99%,14µM*
CCOc1ccc(N(C(=O)CNC(=O)c2ccco2)C(C(=O)NC2CCCC2)c2cccnc2)cc1 (stereo not drawn),-4,0%,0%,2%,-4%,·
O=C(CSc1nc2cc(Cl)ccc2s1)Nc1cccc(F)c1,7,·,·,·,·,·
COc1ccc(C2CCCN2C(=O)c2ccc(-n3cccn3)cc2)c(OC)c1 (stereo not drawn),4,·,·,·,·,·
CCc1ccc(CNC(=O)c2cnc3sc(N(CC)CC)nn3c2=O)cc1,-11,18%,·,15%,·,13µM*
COc1cccc(C(=O)OCc2cc3ccccc3[nH]c2=O)c1,-23,·,·,·,·,·
COc1cccc(-n2c(C)c(C)c3c2ncn2nc(-c4cccs4)nc32)c1,-36*,·,·,·,·,·
OCCCNc1nc(-c2ccc(Cl)cc2)nnc1-c1ccc(Br)cc1,-4,4%,13µM*,15%,-6%,-2%
CC(=O)Nc1ccc(S(=O)(=O)Nc2nnc(C(C)(C)C)s2)cc1,-12,-7%,-1%,16%,1%,-1%
CCCCCC1CC1C(=O)N/N=C/c1ccc(N(C)C)cc1 (stereo not drawn),-2,0%,0%,9%,23%,35µM*
COc1ccc(Nc2nc(N3CCN(S(C)(=O)=O)CC3)nc3ccccc23)c(OC)c1,-3,3%,7%,-25%,16%,·
O=C1CCCc2c1cc(-c1ccccc1)n2-c1ccc(O)cc1,-4,-11%,1%,-11%,1%,-8%
CCn1c(C)nc2cc(C(=O)NNS(=O)(=O)c3ccccc3F)ccc21,-3,6%,2%,-4%,-2%,3.2µM*
Cc1ccc(S(=O)(=O)N=Nc2c(O)[nH]c3ccccc23)cc1,-6,46µM*,2%,-19%,-1%,-10%
CN1OC[C@@H]2CN(Cc3cc(Cl)cc(Cl)c3)[C@H](c3cccc(-c4ccc(C#N)cc4)c3)C[C@@H]21,-31*,-15%,·,·,·,-13%
Cc1ccc(NC(=O)c2ccccc2F)nc1,-6,7%,2%,27%,22%,16µM*
COc1ccc2c(c1)c1ncn(CCN3CCCCC3)c(=O)c1n2C,1,8%,-3%,3%,103%,16µM*
